PubChem BioAssay (NCATS)
A number with no mark means an inactive call. Inconclusive results are not listed. Activity calls are given as the source filed them. Unless noted, calls follow the shape of the dose curve; as a rule, active = well fitted curve in either direction with a large enough effect (not every such curve was filed as active); inconclusive = small, poorly fitted or top-dose-only effect, or another doubt; inactive = flat fitted curve, though single readings scatter.

Experiments:
[1] = NFAT Signaling Pathway (AID 444); conditions: Jurkat NFAT-bla M1, carbachol, beta-lactamase ratio, 5 h; at 17.2 µM (top of the series) unless noted;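 also: carbachol stimulus at about its EC50 of 1 µM final; % is scaled to controls: 0 for no effect and ±100 for the full control effect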
In short: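 Jurkat cells carrying an NFAT-driven β-lactamase reporter and co-transfected muscarinic M1 receptor were treated with compound plus carbachol (1 uM final, an EC50 level) for 5 h at 37 °C. CCF4 loading followed for 1 h at RT; 460/530 nm ratio gave %activity.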

[2] = Stat Signaling Pathway (AID 446); conditions: ME-180 SIE beta-lactamase reporter, IL-6 stimulated, 5 h; at 17.2 µM (top of the series) unless noted;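 also: ME-180 cervical cancer cells given 40 pM IL-6 alongside compound; SIE-controlled beta-lactamase reporter measured as 460/530 nm FRET emission ratio; % is scaled to controls: 0 for no effect and ±100 for the full control effect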
In short: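 Screening format detects activators and inhibitors alike: ME-180 SIE-bla cells stimulated at 40 pM IL-6 for 5 hrs with compound, then dual-emission beta-lactamase read at 405 nm excitation.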

[3] = target: Glucocorticoid receptor (Homo sapiens) (UniProt P04150); experiment: GR-GFP Redistribution (AID 450;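 active = compounds whose dose series gives a full or clear partial fitted curve of increased nuclear translocation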; also: potency is read from the fitted curve at half-maximal effect)
[4] = qHTS Assay for Identification of Small Molecule Agonists for Hypoxia Response Element Signaling Pathway (AID 914; active = well fitted activation curve with a large enough effect in the signal ratio, with a control signal flat, not every such curve was filed as active; the % refers to the signal ratio; also: potency is read from the fitted curve at half-maximal effect; as to activation: % of control where 0% means no effect); conditions: ME-180 (cervical carcinoma) HRE-bla reporter, beta-lactamase ratio, CoCl2, 17 h; activation: hits give high values
In short: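 HRE-bla ME-180 cells with beta-lactamase reporter under hypoxia response element, compounds with EC50 CoCl2 for 17 hours at 37 C. CCF4 substrate, 460nm/530nm emission ratio gave %Activity; AC50 from titration series.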

Sequence of Glucocorticoid receptor (Homo sapiens) (P04150 whole entry, looked up): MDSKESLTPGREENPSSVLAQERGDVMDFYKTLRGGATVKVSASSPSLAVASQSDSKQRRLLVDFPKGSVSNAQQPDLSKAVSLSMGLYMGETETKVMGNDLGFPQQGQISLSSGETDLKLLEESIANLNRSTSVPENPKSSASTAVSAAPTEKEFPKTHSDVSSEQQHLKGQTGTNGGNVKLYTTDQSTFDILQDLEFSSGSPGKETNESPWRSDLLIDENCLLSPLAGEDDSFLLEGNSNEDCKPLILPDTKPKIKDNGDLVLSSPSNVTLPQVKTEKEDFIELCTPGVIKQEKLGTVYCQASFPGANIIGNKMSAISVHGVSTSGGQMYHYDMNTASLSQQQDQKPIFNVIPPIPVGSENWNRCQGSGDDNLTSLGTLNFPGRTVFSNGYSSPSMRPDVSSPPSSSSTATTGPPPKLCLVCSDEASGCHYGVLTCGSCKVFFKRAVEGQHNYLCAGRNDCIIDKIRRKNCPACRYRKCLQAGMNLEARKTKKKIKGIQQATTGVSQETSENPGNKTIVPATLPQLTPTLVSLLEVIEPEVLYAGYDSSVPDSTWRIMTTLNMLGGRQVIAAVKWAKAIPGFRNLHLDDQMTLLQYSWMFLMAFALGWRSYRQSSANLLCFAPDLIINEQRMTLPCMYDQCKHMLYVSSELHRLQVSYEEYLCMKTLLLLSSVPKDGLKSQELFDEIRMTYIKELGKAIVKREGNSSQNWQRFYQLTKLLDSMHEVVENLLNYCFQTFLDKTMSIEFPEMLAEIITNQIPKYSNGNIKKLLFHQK

Question: With COc1ccc2cnn(-c3ccccc3C)c(=O)c2c1OC as the compound, how does the activity change, negative = inhibition [1] read?
Answer: -6.03%

Question: What about the activity, negative = inhibition [2] of the same compound?
Answer: 24.1%

Question: And the Potency [3]?
Answer: > 20.6 µM

Question: With C=C(C)CC1N(c2cccc(OC)c2)C(=O)[C@@H]2C(C(=O)O)[C@H]3C=C[C@@]12O3 (some centres undefined) as the compound, how does the activity change, negative = inhibition [1] read?
Answer: 5.5%

Question: What about the activity, negative = inhibition [2] of the same compound?
Answer: 3.15%

Question: What about the Potency [3] of the same compound?
Answer: > 20.6 µM

Question: What does the source list for C=CCn1c(=S)[nH]c2nc3c(cc2c1=O)COC(C)(C)C3?
Answer: activity change, negative = inhibition [1]: 5.11%; activity, negative = inhibition [2]: 3.02%; Potency [3]: > 20.6 µM; activation [4]: -5.87%

Question: For CCOc1ccc(NC(=O)CSC2=C(C#N)C(c3ccc4c(c3)OCO4)CC(=O)N2)cc1 (centres undefined), which activity change, negative = inhibition [1] is on record?
Answer: -5.95%

Question: And the activity, negative = inhibition [2]?
Answer: -3.62%

Question: What about the Potency [3] of the same compound?
Answer: > 20.6 µM

Question: And the activation [4]?
Answer: -0.0576%

Question: Which activity change, negative = inhibition [1] does the source give for CC(=Nc1cccc(O)c1)c1sc2ccccc2c1O here?
Answer: -27.3%

Question: What about the Potency [3] of the same compound?
Answer: > 20.6 µM

Question: For CCOC(=O)c1cc2c(=O)n3cccc(C)c3nc2n(C)c1=N, which activity change, negative = inhibition [1] is on record?
Answer: -13%

Question: What about the Potency [3] of the same compound?
Answer: > 20.6 µM

Question: And the Potency [4]?
Answer: 6.31 µM (active)

Question: Which activity change, negative = inhibition [1] does the source give for COc1ccccc1-c1nn2c(-c3ccc(C(C)(C)C)cc3)nnc2s1 here?
Answer: -12.3%

Question: And the Potency [3]?
Answer: > 20.6 µM

Question: For C=CCn1c(N)c(C(=O)Nc2ccccc2)c2nc3ccccc3nc21, which activity change, negative = inhibition [1] is on record?
Answer: -5.29%

Question: And the Potency [3]?
Answer: > 20.6 µM

Question: And the Potency [4]?
Answer: 5.01 µM (active)

Question: Which activity change, negative = inhibition [1] does the source give for Cc1ccc(N2CC(C(=O)Nc3ccc(N(C)C)cc3)CC2=O)cc1C (centres undefined) here?
Answer: 21.8%

Question: What about the Potency [3] of the same compound?
Answer: > 20.6 µM

Question: Which activity change, negative = inhibition [1] does the source give for CCSc1nc(N)c(C#N)c(-c2ccccc2Cl)c1C#N here?
Answer: -7.47%

Question: And the Potency [3]?
Answer: > 20.6 µM

Question: Which activity change, negative = inhibition [1] does the source give for CCCCc1nc(NCCNC(=O)c2ccco2)c(C#N)c2c1CSC(C)(C)C2 here?
Answer: 12.2%

Question: And the Potency [3]?
Answer: > 20.6 µM

Question: With CN(C)c1ccc(NC(=O)c2sc(SCC(=O)Nc3nccs3)nc2N)cc1 as the compound, how does the activity change, negative = inhibition [1] read?
Answer: 2.32%

Question: What about the Potency [3] of the same compound?
Answer: > 20.6 µM

Question: Which activity change, negative = inhibition [1] does the source give for Cc1cc(-c2cc(-c3ccc(Cl)cc3)nc(N)c2C#N)co1 here?
Answer: 14.5%

Question: What about the Potency [3] of the same compound?
Answer: > 20.6 µM

Question: And the Potency [4]?
Answer: 7.94 µM (active)

Question: With O=C(Oc1oc(-c2ccco2)nc1C=Nc1ccccc1)c1ccoc1 as the compound, how does the activity change, negative = inhibition [1] read?
Answer: -123% (active)

Question: What about the Potency [3] of the same compound?
Answer: > 20.6 µM

Question: For CCN(CC)c1ccc2c(C)c(-c3ccc(N)cc3)c(=O)oc2c1, which activity, negative = inhibition [2] is on record?
Answer: 14.8%

Question: What about the Potency [3] of the same compound?
Answer: > 20.6 µM
